# Screening data as filed in PubChem.
# aSyn UTR act: Activators via SNCA 5'UTR binding, MLPCN. alpha-synuclein 5'UTR reporter, activators screen. 7.1% of 300,000 active. activity score, % (tested at 7.5 µM), hits read low. AID 1814, 2009; in the data active = activity score below about -60%
# Hits are given with their value; n = inactive. These entries were drawn from the full list.
SMILES,aSyn UTR act
Cc1ccc(NC(=O)c2cnc3ccccc3n2)cc1C,-95.8
CNC(=O)c1c(Cl)cnn1-c1ccc(C)cc1,-151
CCn1c(C)nc2cc(C(=O)N/N=C(\C)c3ccc(OC)cc3O)ccc21,n
COc1ccc(Br)cc1CNC(=O)C1CCN(C(=O)N(C)C)CC1,n
Cn1c(-c2ccc3c(c2)OCO3)cnc1NCc1ccccc1Cl,-94.5
CCOc1ccc(-n2c(C)cc(C(=O)CCl)c2C)cc1,n
COc1ccc(CCNC(=O)c2cc3c(=O)n4cccc(C)c4nc3n(CCCN3CCOCC3)c2=N)cc1,-67
CC(C)c1ccc2[nH]c3c(c2c1)[C@@H]1CCN2C(=O)CCC[C@H](C3)[C@H]12,-93
COc1cc(OC)cc(C(=O)O/N=C(\N)c2cccc(C)c2)c1,-81.4
O=C(Nc1ccc(Cl)c(Cl)c1)N1CC=CCC1,-122
CN(C)c1ccc(C(=O)NCC2CCCO2)cc1 (stereo not given),-107
Oc1ccc(-c2nc3ccccc3s2)cc1,-68.3
COCc1nc2ccccc2n1Cc1ccc(Br)cc1,-80
COc1ccc(/C=C/c2nc3ccccc3c(=O)o2)cc1,n
CCN(CC)CCN(C(=O)/C=C/c1cccs1)c1nc2ccc(C)cc2s1,-79
Fc1ccccc1NC(=S)N1CCC(c2ccccc2)C1 (stereo not given),-111
Cc1cc(C(=O)N/N=C/C(Cl)=C/c2ccccc2)c(C)o1,-67.3
O=C(Nc1ccc(-c2noc(CCc3ccccc3)n2)cc1)c1ccco1,-115
Cc1cccc(C)c1OCc1cc(C(=O)N2CCN(c3ccc(F)cc3)CC2)no1,-72
CC1CCN(C(=O)COC(=O)c2n[nH]c3ccccc23)CC1,-144
Cc1ccc(NC(=O)Cn2nnc3ccccc3c2=O)cc1,-93
CSc1ccc(CNC(=O)Cc2ccc(NC(=O)C3=C(C)OCCS3)cc2)cc1,-153
NC(=O)c1ccccc1NC(=S)NC(=O)c1ccc(Br)o1,-124
CCOC(=O)c1ccc(NC(=O)c2ccccc2)cc1,-252
O=C(NC1=NCCS1)c1ccc(C(F)(F)F)cc1,-123
SMILES,aSyn UTR act
Nc1ccc2nn(-c3ccc(F)cc3)nc2c1,-108
Cc1cc(C(=O)CSc2ccc(Cl)cc2)cc(C)c1OC(=S)N(C)C,-179
COc1cc(N2Cc3ccccc3C2)ccc1C=O,-151
Cc1ccc2nc(CSc3nc(C)cc(C)c3C#N)[nH]c2c1,-70
CN(C)/C=C1/C(=O)N(c2ccc([N+](=O)[O-])cc2)N=C1c1ccccc1,-115.5
O=C(Nc1cccc(O)c1)c1ccc(Br)c(S(=O)(=O)N2CCCCC2)c1,-70
O=C(Nc1ccc(-c2cn3ccccc3n2)cc1)c1ccco1,-209
CC(C)c1ccc(/C=C(\c2nc3ccccc3[nH]2)S(=O)(=O)c2ccccc2)cc1,-81
O=C(Oc1ccc(/C=N/NC(=O)c2ccccn2)cc1)c1cccc(F)c1,-116
COc1ccc(N/C(C)=C/C(=S)Nc2ccccc2)cc1,-74.6
COc1ccc(CCC(=O)Nc2sccc2C#N)cc1,-156
CC(C)(C)n1ncc2c(=O)n(CC(=O)c3ccc(Cl)cc3)cnc21,-197
COCc1cc(=O)oc2cc(NC(=O)c3ccc(C(C)(C)C)cc3)ccc12,-110
Cc1ccc(OCc2ccc(C(=O)N3CCCC3)o2)cc1C,-82
CN1N=C(/C=C/c2ccccc2)CCC1=O,-134.3
COc1ccc2c(c1)c1nnc(SC)nc1n2C,-68
CCc1ccc(N2NC(=O)/C(=C/C=C/c3ccco3)C2=O)cc1,-78
CSc1ccc(/C=N/n2c(C)cc(C)cc2=O)cc1,-127
CN1c2ccccc2C(O)=C(C(=O)Nc2ccccc2)S1(=O)=O,-84
Cc1ccc(SCc2cn3cc(Cl)ccc3n2)cc1,-135.9
COc1ccc(COc2cccnc2N)cc1,-91
CC1Oc2cc3oc4c(O)c5c(cc4c(=O)c3c(O)c2C1(C)C)C=CC(C)(C)O5 (stereo not given),-265
Cc1[nH]n(-c2nc(-c3cccc([N+](=O)[O-])c3)cs2)c(=O)c1C,-135
Cc1cc(NCCN2CCOCC2)c2ccc3ccccc3c2n1,-132
Cc1ccc(CSc2ccc(-c3ccco3)nn2)cc1,-142
SMILES,aSyn UTR act
Oc1ccccc1Nc1ncnc2c1oc1ccccc12,-88
Cc1cnc(C(=O)Nc2ccccc2F)cn1,-91
Cc1ccnc(N=Cc2nc(-c3ccccc3Br)oc2O)c1,-102
O=C(C#Cc1ccccc1)Nc1cccc(F)c1,-383.2
COc1cccc(-c2noc(-c3ccc(Cl)nc3)n2)c1,-182.1
O=[N+]([O-])c1ccc(N/N=C/c2sc(N3CCOCC3)nc2-c2ccccc2)c(S(=O)(=O)Nc2ccc(Cl)cc2)c1,n
c1ccc2sc(-c3ccncc3)nc2c1,-111.4
CCC(=O)Nc1cc(C(=O)OCC(=O)c2ccccc2)ccc1C,-88
COc1ccc(CNC(=S)Nc2ccc(F)c(Cl)c2)cc1,-109.4
O=C(Nc1cc(Cl)ccc1O)c1cc(-c2ccco2)on1,-232.7
Cn1c(SCc2ccccc2F)nc2cccnc21,-101
Cc1ccc2c(CNCc3ccccc3)cc(=O)oc2c1,-64.8
O=C(CSc1nnnn1-c1ccccc1)NC(=O)Nc1ccc2c(c1)OCCO2,-86
CCc1ccc(NC(=S)Nc2cccc(OC)c2)cc1,-108.6
CN(C)c1ccc(C(=O)c2ccc(O)cc2O)cc1,-114.1
Cc1cc(C(=O)CSc2cccc[n+]2[O-])c(C)n1-c1ccccc1,n
C/C(=N\NC(=O)c1cc(Cl)ccc1O)c1ccc(Br)s1,-76
CC1CCc2c(sc(NC(=S)NC(=O)c3ccccc3)c2C#N)C1 (stereo not given),-74
Clc1ccc(-c2nc(C3CCCCC3)no2)cc1,-160
O=C(Nc1nnc(SCc2ccccc2)s1)c1cccs1,-67
COC(=O)c1c(-c2cccnc2)csc1NC(=O)c1ccc2c(c1)OCO2,-76
c1ccn2c(c1)nc1c2nc2ccccn21,-189
COc1ccc(-c2nnc(NC(=O)c3cccs3)s2)c(OC)c1,-75.7
Cc1cccc(N/N=C/c2ccncc2)c1,-109
Cc1ccc(-c2nc(N/N=C/c3ccncc3)c3ccccc3n2)cc1,-120
SMILES,aSyn UTR act
COc1cccc(Nc2nc(CC(C)=O)ns2)c1,-86
COc1ccc(CC(=O)Nc2cc3oc4ccccc4c3cc2OC)cc1,-161.5
COc1ccccc1-c1nc(-c2ccc(Br)cc2)no1,-305
CCOc1ccc(C(=O)Nc2ccc3nc(N4CCN(CC)CC4)cc(C)c3c2)cc1,n
Cn1cccc1-c1nc2ccc(NC(=O)c3cccs3)cc2[nH]1,-114.7
COc1ccc(O)c(-c2cc(-c3cccs3)[nH]n2)c1,-125.5
Cc1cccc(-c2nnc(SCc3ccccc3)o2)c1,-102
O=C(NCCCc1ccccc1)c1ccc(Br)o1,-62
COc1cc(OC)cc(-c2nc(-c3ccccc3)no2)c1,-139.7
Cc1ccsc1/C=N/NC(=O)C(=O)NCC(C)C,-77
CC(=O)Nc1ccc(NC(=O)Nc2cccc(Cl)c2)cc1,-79
Cc1ccc(C(=O)Nc2cccc(-c3ccc(N4CCOCC4)nn3)c2)cc1,-70
Cc1cccc(NCc2cccc3ccccc23)n1,-67
CCN(CC)CCCNC(=O)c1ccc2c3n(nc2c1)-c1ccc(Cl)cc1CO3,-246
Cc1cccc(NC(=O)c2cnc3sccn3c2=O)c1,-74.4
Cn1cnnc1SCC(=O)Nc1ccc2nc(SCc3ccccc3Cl)sc2c1,-101.2
Cc1ccc(Cl)c(OCC(=O)Nc2ccc3c(c2)OCCO3)c1,-146.1
Cc1ccc(NC(=O)Nc2cc(C)on2)cc1,-143
C/C(=N/NC(=O)c1cccc(N2CCCC2=O)c1)c1ccncc1,-166.1
Cc1cc(C(=O)COC(=O)c2ccc[nH]c2=O)c(C)n1C1CC1,-99
O=c1/c(=C\c2ccc(F)cc2)sc2n1CCCN=2,-201
